# Measured values taken from PubChem BioAssay.
# Results filed as inconclusive are left out. Active and inactive are the calls of the source. Rule as the data show it: active = fluorescence slope change above about 50%; inconclusive = mostly about 31% to 49%; inactive = weaker than that.
# Target: ATP-dependent translocase ABCB1 (Homo sapiens) (UniProt P08183)
# Assay: MDR1 (ABCB1) efflux transporter inhibition, cell-based (AID 377)
# Details: MDR1-expressing cells, fluorescent substrate accumulation slope; active compounds read high; concentration not given here
# Chain of ATP-dependent translocase ABCB1 (Homo sapiens) (P08183 whole entry, looked up): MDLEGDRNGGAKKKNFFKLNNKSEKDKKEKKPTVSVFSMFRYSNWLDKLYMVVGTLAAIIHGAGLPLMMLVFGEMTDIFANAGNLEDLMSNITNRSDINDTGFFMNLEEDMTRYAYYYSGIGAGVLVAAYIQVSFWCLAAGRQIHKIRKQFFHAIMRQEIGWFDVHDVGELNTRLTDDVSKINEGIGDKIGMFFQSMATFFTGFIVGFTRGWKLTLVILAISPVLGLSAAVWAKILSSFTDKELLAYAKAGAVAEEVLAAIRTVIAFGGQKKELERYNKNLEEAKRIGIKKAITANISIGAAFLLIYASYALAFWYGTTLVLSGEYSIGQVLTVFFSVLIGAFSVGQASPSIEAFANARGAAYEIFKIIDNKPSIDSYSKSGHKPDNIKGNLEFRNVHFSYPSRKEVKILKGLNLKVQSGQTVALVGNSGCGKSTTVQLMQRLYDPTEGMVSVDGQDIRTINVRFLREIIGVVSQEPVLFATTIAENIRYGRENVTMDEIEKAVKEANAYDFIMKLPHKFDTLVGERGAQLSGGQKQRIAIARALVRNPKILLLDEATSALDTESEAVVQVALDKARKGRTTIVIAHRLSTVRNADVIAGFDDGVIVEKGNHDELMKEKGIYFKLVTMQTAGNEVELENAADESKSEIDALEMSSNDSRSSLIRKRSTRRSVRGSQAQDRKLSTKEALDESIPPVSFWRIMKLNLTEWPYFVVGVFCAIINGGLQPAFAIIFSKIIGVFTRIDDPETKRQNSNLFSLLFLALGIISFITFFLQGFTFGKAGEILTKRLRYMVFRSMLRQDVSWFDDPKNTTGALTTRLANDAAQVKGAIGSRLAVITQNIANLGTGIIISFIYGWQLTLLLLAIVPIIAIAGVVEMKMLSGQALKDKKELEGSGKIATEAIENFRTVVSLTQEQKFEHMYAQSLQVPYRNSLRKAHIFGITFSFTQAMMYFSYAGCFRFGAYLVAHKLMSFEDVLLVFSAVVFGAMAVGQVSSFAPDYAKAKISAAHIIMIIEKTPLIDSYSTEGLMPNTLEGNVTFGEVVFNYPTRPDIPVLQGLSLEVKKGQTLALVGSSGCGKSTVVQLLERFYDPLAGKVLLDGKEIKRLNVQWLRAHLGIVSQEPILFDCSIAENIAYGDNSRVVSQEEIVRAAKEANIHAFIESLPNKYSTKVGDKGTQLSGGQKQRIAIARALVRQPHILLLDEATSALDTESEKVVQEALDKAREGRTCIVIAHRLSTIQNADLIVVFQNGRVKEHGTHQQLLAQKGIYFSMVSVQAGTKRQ
compound,measurement,value
CO[C@H]1/C=C/O[C@@]2(C)Oc3c(C)c(O)c4c(O)c(c(/C=N/N5CCN(C)CC5)c(O)c4c3C2=O)NC(=O)/C(C)=C\C=C\[C@H](C)[C@H](O)[C@@H](C)[C@@H](O)[C@@H](C)[C@H](OC(C)=O)[C@@H]1C,fluorescence slope change,69.2% (active)
